# Laboratory results from PubChem BioAssay AID651911 (Vanderbilt Specialized Chemistry Center, 2012).
# The source made the active and inactive calls. The rule behind the calls is not given here.
# Target: Histone deacetylase 11 (Homo sapiens) (UniProt Q96DB2)
# Test: inhibitors of recombinant human HDAC11 – biochemical, selectivity assay for E-cadherin restoration project, profiling panel (AID 651911)
# Chain of Histone deacetylase 11 (Homo sapiens) (Q96DB2 whole entry, looked up): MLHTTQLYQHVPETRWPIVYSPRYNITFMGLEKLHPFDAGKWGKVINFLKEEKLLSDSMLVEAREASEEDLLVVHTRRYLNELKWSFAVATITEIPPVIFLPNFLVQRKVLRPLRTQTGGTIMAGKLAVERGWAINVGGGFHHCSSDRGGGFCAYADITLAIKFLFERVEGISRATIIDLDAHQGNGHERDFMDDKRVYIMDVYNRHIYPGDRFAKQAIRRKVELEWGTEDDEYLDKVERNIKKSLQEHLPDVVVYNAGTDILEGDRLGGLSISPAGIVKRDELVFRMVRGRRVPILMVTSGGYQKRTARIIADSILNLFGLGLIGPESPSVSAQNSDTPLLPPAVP
smiles,measurement,value
O=C(NCCCNC(=O)c1ccc[nH]c1=O)c1cc(-c2ccccc2)on1,outcome,inactive
